This is an account of results in PubChem BioAssay (NCI).

About 83,000 compounds went through this panel and 20% of them were active in at least one assay; those are over-represented in the sample as a whole.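 Note: values are percent growth. 100 is the growth of untreated cells, values between 100 and 0 indicate rising inhibition; between -100 and 0 indicates cell death.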 A number with no mark means an inactive call. The source made the active and inactive calls. How the source made its calls: active means growth percent below 10; inactive means the rest.

Common to all, as to assay: NCI-60 one-dose screen, 48 h (100 = growth as untreated, 0 = no growth, -100 = all killed)
Holding throughout (conditions): 10 µM unless noted

Assay [1] deals with DU-145 prostate.
Assay [2] deals with K-562 leukemia.
Assay [3] deals with MALME-3M melanoma.
The subject of assay [4] is MDA-MB-231 breast.
Assay [5] relates to RXF 393 renal.
Assay [6] has as its system SF-268 CNS.
Assay [7] relates to SF-295 CNS.
For assay [8], the system named is SF-539 CNS.
For assay [9], the system named is UACC-257 melanoma.
Assay [10] deals with M14 melanoma.

For `COc1ccc(/C=c2\nc3n(-c4ccccc4)c4nc5c6c(sc5c(=N)n4n-3c2=O)CCCC6)cc1`, the growth in [1] was 104%; in assay [2], 67.2%; in assay [3] it was 97.4%; in [4], 59.9%; in assay [5] it was 98.4%; in assay [6], 88.8%. Besides, the growth is 98.4% in assay [7], 94.9% in assay [8], 106% in assay [9] and 96.7% in assay [10].

Regarding `Cc1ccc(S(=O)(=O)N/N=C\c2cc(Cl)ccc2O)cc1`, the growth in [1] was 92.1%; in [2] it was 82%; in assay [3], 95.3%; in assay [4], 93.8%; in assay [5], 91%; in [6], 94.7%. The growth in assay [7] is 92.1%; in [8], 76.6%; in assay [9], 107%; in [10] it was 96.2%.

For `COc1cc2c(cc1-c1c(C)noc1C)ncc1nc(C3CCC(F)(F)CC3)n(C3CCC(OC(F)F)CC3)c12` (stereo not given), the growth is 73.3% in assay [1]; 41.5% in assay [2]; 48.2% in assay [3]; 37.8% in assay [4]; 75.5% in assay [5]; 72.7% in [6]. The growth was 68.1% in [7], 61.8% in assay [8], 38.8% in assay [9] and 55.1% in [10].

Regarding `c1c[nH]c(CNC2CCCCC2)c1`, the growth in assay [1] is 106%; in assay [2] it was 103%; in [3] it was 106%; in assay [4], 129%; in assay [5], 119%; in assay [6], 101%. Moreover, the growth in assay [7] was 105%; in assay [8], 114%; in assay [9], 119%; in assay [10] it was 104%.

As for `CC/C=C\C[C@H](O)C/C=C1/C(=O)C=C[C@@H]1C/C=C\CCCC(=O)OC`, the growth is 20.2% in assay [1]; 2.74% (active) in assay [2]; 9.07% (active) in [3]; 11.9% in [4]; -19.6% (active) in assay [5]; 15.1% in assay [6]. Further, the growth in assay [7] was -1.98% (active); in [8] it was 7.57% (active); in assay [9], -17.5% (active); in assay [10], -1.46% (active).

On to `CN1C(=O)N(C)C2C1NN=c1s/c(=C\c3ccccc3)c(=O)n12` (stereo not given), for which the growth was 55% in assay [1]; 20.3% in assay [2]; 51.3% in assay [3]; 68.9% in [4]; 54.7% in assay [5]; 57.8% in [6]. Further, the growth in assay [7] was 34%; in assay [8], 45.1%; in [9] it was 54%; in [10], 31%.

In the case of `COc1ccc(-c2nc3sccn3c2-c2cc(-c3cc(OC)c(OC)c(OC)c3)on2)cc1`, the growth was 93.3% in [1]; 47.4% in assay [2]; 105% in assay [3]; 80.9% in assay [4]; 110% in assay [5]; 98.2% in assay [6]. In addition, the growth in assay [7] was 109%; in assay [8] it was 73.7%; in [9], 141%; in [10], 91.7%.

Turning to `Cc1ccc(/C=C/c2c(C(=O)/C=C/c3ccc(C(F)(F)F)cc3)c(C)nc3ccccc23)cc1`, the growth in assay [1] is -78.3% (active); in assay [2], -16.6% (active); in assay [3], -65.4% (active); in assay [4], -40.5% (active); in assay [5] it was -87.8% (active); in [6] it was -5% (active). Also, the growth is -75.8% (active) in assay [7], -83.4% (active) in assay [8], -17.7% (active) in [9] and -35.8% (active) in [10].

As for `CCN1C(=O)N(CC)C2Nn3c(s/c(=C4\C(=O)N(C)c5ccccc54)c3=O)=NC21` (stereo not given), the growth in assay [1] was 18.1%; in assay [2] it was 14.9%; in assay [3], 48.3%; in assay [4], 43.6%; in assay [5], -17.4% (active); in assay [6], 55.5%. The growth in assay [7] is 52.2%; in assay [8], 9.32% (active); in [9], 61.8%; in assay [10] it was 13.1%.

With `COC(=O)c1ccc(CSc2nnc(-c3c(C)nc4ccc(C)cn34)o2)cc1`, the growth in assay [1] was 106%; in assay [2], 82.6%; in assay [3], 111%; in [4], 84.1%; in assay [5] it was 97%; in assay [6], 102%. The growth in [7] was 105%; in assay [8], 103%; in assay [9], 116%; in assay [10] it was 105%.

For `O=S(=O)(Nc1cccc(Cl)c1)c1ccc(-c2cnc(C3CC3)o2)cc1`, the growth in assay [1] was 20.4%; in assay [2], 9.52% (active); in assay [3] it was 58.2%; in [4], 23.3%; in assay [5], 13.8%; in assay [6], 51%. The growth was 15.5% in assay [7], -0.0211% (active) in [8], 63.8% in assay [9] and 16.2% in [10].

Turning to `O=C(/C=C/c1ccco1)c1ccc(Nc2nc(Nc3ccc(F)cc3)nc(Nc3ccc(Cl)cc3)n2)cc1`, the growth in [1] is 77%; in assay [2] it was 67.4%; in assay [3] it was 75.1%; in [4], 55.1%; in assay [5], 35.6%; in assay [6] it was 80.2%. The growth was 65.4% in assay [7], 102% in assay [8], 101% in assay [9] and 84.5% in assay [10].

Regarding `C(=N\Nc1ncc(-c2cc3cc4c(cc3o2)OCO4)s1)/c1ccco1`, the growth in assay [1] is 12.4%; in [2], 21.7%; in [3] it was 25%; in assay [4] it was 42.4%; in [5] it was 17.1%; in [6], 39.2%. In addition, the growth in assay [7] was 84.8%; in assay [8] it was 7% (active); in [9], 80.1%; in assay [10], 52.5%.
